Source: PubChem BioAssay
POLH inh – DNA polymerase eta (human) inhibition; Q9Y253; recombinant Pol eta, fluorescent DNA replication assay; Potency, µM (doses to about 114 µM), without a hit: top-dose activity change, negative = inhibition, usual class: inhibitors; hit rate 1.2% among 390,000; AID 588591; note: % is set by controls: 0 for no effect and ±100 for the full control effect
Target sequence (Q9Y253 whole entry, looked up): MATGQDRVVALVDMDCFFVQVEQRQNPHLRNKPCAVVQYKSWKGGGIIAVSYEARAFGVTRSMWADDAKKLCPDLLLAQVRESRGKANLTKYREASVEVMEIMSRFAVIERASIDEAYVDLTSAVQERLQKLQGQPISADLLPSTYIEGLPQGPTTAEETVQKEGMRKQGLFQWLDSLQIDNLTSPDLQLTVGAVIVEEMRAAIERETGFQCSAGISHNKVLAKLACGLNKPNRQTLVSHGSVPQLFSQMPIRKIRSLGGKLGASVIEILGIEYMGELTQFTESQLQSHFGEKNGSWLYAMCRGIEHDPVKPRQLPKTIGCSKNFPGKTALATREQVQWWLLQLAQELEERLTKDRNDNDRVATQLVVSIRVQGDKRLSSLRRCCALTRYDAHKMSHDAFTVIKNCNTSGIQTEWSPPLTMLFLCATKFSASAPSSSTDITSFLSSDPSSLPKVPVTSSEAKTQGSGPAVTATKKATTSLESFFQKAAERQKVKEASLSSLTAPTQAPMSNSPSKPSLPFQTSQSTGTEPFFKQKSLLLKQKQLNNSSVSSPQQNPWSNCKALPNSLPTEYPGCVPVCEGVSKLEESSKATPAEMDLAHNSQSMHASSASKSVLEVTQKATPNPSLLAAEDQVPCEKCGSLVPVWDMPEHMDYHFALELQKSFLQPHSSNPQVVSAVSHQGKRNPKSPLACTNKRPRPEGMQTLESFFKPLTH
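Pol eta (10 nM) was preincubated with compounds for 15 min at room temperature, after which fluorescent replication substrate (50 nM final) was added to start the reaction. Fluorescence was read kinetically at 0 and 10 min.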
Pol kappa inh – inhibitors of human DNA polymerase kappa; Potency, µM (highest dose often 107 µM), for the others: at the highest dose activity, negative = inhibition, hits mostly inhibitors; AID 588579; purified Pol kappa, fluorescent DNA synthesis assay, 10 min; hit rate 0.53% among 400,000; note: % is set by controls: 0 for no effect and ±100 for the full control effect
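Here, compound and 10 nM enzyme are combined for 15 min at room temperature; adding 50 nM substrate (final) starts DNA synthesis, tracked by fluorescence at 0 and 10 min against buffer-only wells.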
FEN1 inh-1 – human FEN1 inhibition. Recombinant FEN1 flap cleavage, fluorescence, 15 min. hit rate 0.35% among 390,000. Potency, µM (titrated, usually from 114 µM), for the others: at the top dose activity change, negative = inhibition, hits mostly inhibitors; note: % is set by controls: 0 for no effect and ±100 for the full control effect; nearly all actives have a fitted effect of over 65% in size
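In this screen, 50 nM flap DNA substrate was added to 10 nM FEN1 pretreated with compound for 15 min at room temperature; cleavage was followed with reads at 0 and 15 min, and Hill fitting gave concentration–response parameters.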
POLB inh – blocks human DNA polymerase beta activity; hit rate 1.3% among 340,000; AID 485314; Pol beta primer extension/strand displacement, fluorescence kinetic; Potency, µM (highest dose often 114 µM), for inactives: at the highest dose activity change, negative = inhibition, hits mostly inhibitors; P06746; note: % is set by controls: 0 for no effect and ±100 for the full control effect
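Curves were derived by four-parameter Hill fits of normalized qHTS data. The kinetic fluorescent primer-extension read was taken at 0 and 10 min after 50 nM substrate, following a 15 min room-temperature preincubation of 10 nM enzyme with compounds.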
Pol iota inh – inhibitors of human DNA polymerase iota; AID 588590; hit rate 1% among 390,000; Potency, µM (titrated, usually from 115 µM), for the others: at the top dose activity, negative = inhibition, actives largely listed as inhibitors; Q9UNA4; Pol iota fluorescent replication assay, 10 min
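Pol iota at 10 nM preincubated 15 min with compounds at room temperature; reaction started with fluorescent substrate, 50 nM final. Fluorescence read kinetically at 0 and 10 min; buffer-only wells as negative control.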
WRN helicase inh-1 – inhibitors of human WRN helicase. Q14191. WRN helicase unwinding, fluorescent forked duplex, kinetic. Potency, µM (doses to about 114 µM), inactives show top-dose activity change, negative = inhibition, actives largely listed as inhibitors. hit rate 0.46% among 360,000; note: % is set by controls: 0 for no effect and ±100 for the full control effect; nearly all actives have a fitted effect of over 55% in size
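Kinetic fluorescence helicase assay: unwinding of a quenched forked DNA duplex (100 nM final) with 2 mM ATP final raises red fluorescence (525/598 nm). Compounds sat 15 min at room temperature with 20 nM WRN beforehand.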
FEN1 inh-2 – FEN1 inhibition, cherry-pick retest; shares compounds with FEN1 inh-1; FEN1 flap cleavage, TAMRA/BHQ2 fluorogenic DNA substrate; Potency, µM, usual class: inhibitors; hit rate 79% among 880; note: nearly all actives have a fitted effect of over 60% in size
WRN helicase inh-2 – WRN helicase inhibition, cherry-pick retest; shares compounds with WRN helicase inh-1; WRN helicase DNA unwinding, fluorescence kinetic; Potency, µM (top dose mostly 57.1 µM), inactives show at the highest dose activity, negative = inhibition, hits mostly inhibitors; hit rate 63% among 610; note: nearly all actives have a fitted effect of over 65% in size
TO displacement – binds DNA, flagged in WRN inhibitor counterscreen; thiazole orange DNA binding displacement, fluorescence; AID 720499; Potency, µM (titrated, usually from 57.1 µM), inactives show at the highest dose activity change, negative = inhibition, most hits filed as inhibitors; shares compounds with WRN helicase inh-1; hit rate 10% among 610;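 note: drop in dye fluorescence marks compound binding to DNA; % is set by controls: 0 for no effect and ±100 for the full control effect; nearly all actives have a fitted effect of over 60% in size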
BLM helicase inh – BLM helicase inhibition, WRN selectivity check. AID 720503. hit rate 60% among 610. Recombinant BLM helicase DNA unwinding, red fluorescence. shares compounds with WRN helicase inh-1. Potency, µM (highest dose often 57.1 µM), for the others: at the highest dose activity change, negative = inhibition, most hits filed as inhibitors; note: nearly all actives have a fitted effect of over 60% in size
Starred values were filed as active, the others as inactive; ? = inconclusive; / = no result given; [ ] = dose if it differs, or a comment. A selection: hits, their analogues and other compounds. The true share with any hit is near 2.4%. Calls come from the whole dose curve; as a rule, active = well fitted curve in the direction sought with a large enough effect; inconclusive = small, poorly fitted or top-dose-only effect, or another doubt; inactive = no such curve, though single readings can be large; an effect the other way counts as inactive or inconclusive. Potency is the fitted concentration of half-maximal effect.

SMILES | POLH inh | Pol kappa inh | FEN1 inh-1 | POLB inh | Pol iota inh | WRN helicase inh-1 | WRN helicase inh-2 | TO displacement | BLM helicase inh | others
C[C@]12CCC3C(C=CC4=CC(=O)CC[C@]43C)C1CC[C@]2(O)CCC(=O)O (stereo partly specified) | / | -9.4%[60.1 µM] | / | / | / | / | / | / | /
O=C1NC(=O)C(=Cc2ccccc2[N+](=O)[O-])C(=O)N1 | -4.2% | -14.2% | 7.6% | / | -0.6% | 39.8µM* | 4.8% | -2.0% | 0.3%
CCCCN1C(=O)/C(=C/c2ccc(N(C)C)cc2)C(=O)N(Cc2ccco2)C1=O | 39.8µM* | 25.1µM* | ? | 22.4µM* | ? | 28.2µM* | ? | 2.8% | 21.5µM*
CN1C(=O)C(=CN2CCN(C(=O)c3ccco3)CC2)C(=O)N(C)C1=S | -5.4% | -2.3% | 0.0% | 37.7% | 3.2% | -7.1% | / | / | /
O=c1c2ccccc2nc(/C=C/c2ccccc2)n1-c1ccc(O)cc1 | -11.1% | -4.6% | -2.9% | 12.3% | 49.9% | -11.5% | / | / | /
O=[N+]([O-])c1ccc(-c2[se]c3ccccc3c2I)cc1 | / | -13.6%[60.1 µM] | / | / | / | / | / | / | /
CCC[C@@H]1CC2=CC(=O)CC[C@]2(C)[C@@H]2CC[C@@]3(C)[C@H](CC[C@]3(O)CCC(=O)O)[C@H]12 | / | -7.4%[19.4 µM] | / | / | / | / | / | / | /
CC(=O)[C@H]1CC[C@H]2C3CC[C@H]4C[C@](C)(O)CC[C@]4(C)C3CC[C@]12C (stereo partly specified) | / | 0.9%[60.1 µM] | / | / | / | / | / | / | /
O=C(O)Cn1cc(/C=C2\C(=O)NC(=O)N(c3ccc(Br)cc3)C2=O)c2ccccc21 | ? | -16.6% | ? | 22.2% | 31.6µM* | ? | -27.3% | -3.9% | 17.1µM*
O=C1C(=Cc2cn(-c3ccccc3)nc2-c2ccc(OCc3ccc(Cl)cc3)cc2)SC(=S)N1CCS(=O)(=O)O | / | / | / | / | / | 14.1µM* | 10.8µM* | ? | 3.83µM*
CN1CCc2nc3sc(C#N)c(N)c3c(-c3cccs3)c2C1 | -2.1% | -11.4% | ? | -21.3% | 20.0% | -2.9% | / | / | / | FEN1 inh-2=?
CN1C(=O)/C(=C\c2ccc(Br)s2)C(=O)NC1=S | ? | -29.1% | ? | ? | ? | 17.8µM* | ? | -3.5% | ?
OC[C@@H]1[C@@H](O)[C@H](O)[C@H]2[C@@H](O)CCN21 | / | 3.6%[60.1 µM] | / | / | / | / | / | / | /
C=CCc1cc(C=C2C(=O)N(C)C(=O)N(C)C2=O)cc(OCC)c1OCc1ccccc1 | ? | -2.7% | -8.1% | 0.6% | -18.4% | 44.7µM* | -18.1% | -16.5% | ?
CCCCn1c(=O)c(C=Nc2ccc(Cl)cc2)c(O)n(Cc2ccco2)c1=O | -25.4% | -6.5% | -3.5% | -1.9% | 41.9% | -6.1% | / | / | /
O=c1c2ccccc2nc(/C=C/c2cccnc2)n1Cc1ccccc1 | ? | -8.6% | 89.1µM* | 39.2% | 2.82µM* | 31.6µM* | -6.6% | -8.9% | -29.4%
CCCCN1C(=O)/C(=C\c2ccco2)C(=O)N(CCc2ccccc2)C1=O | 39.8µM* | 25.1µM* | 56.2µM* | 8.91µM* | ? | 31.6µM* | ? | -9.0% | 21.5µM*
CN(C)c1ccc(C=C2C(=O)NC(=O)NC2=O)cc1[N+](=O)[O-] | 3.9% | -7.3% | -11.4% | -5.2% | 28.5% | ? | / | / | /
